Data from PubChem BioAssay (NCI).
Compounds without any hit were thinned out: in the full panel of roughly 83,000, 20% have a hit.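 Single-dose data. Exposure time 48 hours. Values below 10 considered active.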 A number with no mark means an inactive call. Activity calls are given as the source filed them.

Experiments:
Test in all cases: NCI-60 one-dose screen, 48 h (100 = growth as untreated, 0 = no growth, -100 = all killed)
Details in all cases: 10 µM
NCI-H23 lung = system: NCI-H23 lung
NCI-H226 lung = system: NCI-H226 lung
NCI-H322M lung = system: NCI-H322M lung
HOP-62 NSCLC = system: HOP-62 NSCLC
NCI-H460 lung = system: NCI-H460 lung
HOP-92 NSCLC = system: HOP-92 NSCLC
NCI-H522 lung = system: NCI-H522 lung
A549/ATCC NSCLC = system: A549/ATCC NSCLC
786-0 renal = system: 786-0 renal
COLO 205 colon = system: COLO 205 colon
DU-145 prostate = system: DU-145 prostate
K-562 leukemia = system: K-562 leukemia
MALME-3M melanoma = system: MALME-3M melanoma
RXF 393 renal = system: RXF 393 renal
SF-268 CNS = system: SF-268 CNS
SF-295 CNS = system: SF-295 CNS
SF-539 CNS = system: SF-539 CNS
UACC-257 melanoma = system: UACC-257 melanoma
M14 melanoma = system: M14 melanoma
MDA-MB-231 breast = system: MDA-MB-231 breast

| Structure (SMILES) | growth (NCI-H23 lung) | growth (NCI-H226 lung) | growth (NCI-H322M lung) | growth (HOP-62 NSCLC) | growth (NCI-H460 lung) | growth (HOP-92 NSCLC) | growth (NCI-H522 lung) | growth (A549/ATCC NSCLC) | growth (786-0 renal) | growth (COLO 205 colon) | growth (DU-145 prostate) | growth (K-562 leukemia) | growth (MALME-3M melanoma) | growth (RXF 393 renal) | growth (SF-268 CNS) | growth (SF-295 CNS) | growth (SF-539 CNS) | growth (UACC-257 melanoma) | growth (M14 melanoma) | growth (MDA-MB-231 breast) |
| --- | --- | --- | --- | --- | --- | --- | --- | --- | --- | --- | --- | --- | --- | --- | --- | --- | --- | --- | --- | --- |
| NC1=NC(c2ccccc2Cl)N=C(Nc2nn[nH]n2)N1 (configuration not stated) | 106% | 105% | 111% | 108% | 108% | 95.3% | 102% | 103% | 103% | 116% | 106% | 100% | 101% | 113% | 101% | 101% | 103% | 106% | 106% | – |
| Cc1ccc(-c2cc(-c3cc4ccccc4nc3Cl)[nH]c(=S)n2)cc1 | 71.5% | 74.2% | 81.7% | 90.1% | 83.3% | 44.7% | 37.8% | 85.5% | 74.3% | 89.5% | 63.7% | 18.6% | 46% | 28.1% | 77.8% | 45.1% | 55.7% | 66.5% | 15.9% | – |
| O=C(CSc1ccc(-c2ccc(Cl)cc2)nn1)Nc1ccc(Cl)c(C(F)(F)F)c1 | 73.6% | 76.1% | 89.1% | 57.4% | 98.6% | 75.8% | 55.1% | 70.5% | 80.6% | 74.8% | 80% | 9.36% (active) | 54.1% | 71.1% | 73.7% | 56.3% | 60.7% | 67.7% | 50.6% | – |
| CC1(C)CC[C@]2(C(=O)N3CCOCC3)CC[C@]3(C)C(=CC[C@@H]4[C@@]5(C)CC[C@H](NCO)C(C)(C)[C@@H]5CC[C@]43C)[C@H]2C1 | -88.1% (active) | -88.3% (active) | -97.8% (active) | -73.8% (active) | -92.7% (active) | -64.3% (active) | -79.8% (active) | -85.8% (active) | -88.2% (active) | -72.7% (active) | -89.4% (active) | – | -96.6% (active) | -95% (active) | -76.5% (active) | -87.2% (active) | -96.8% (active) | -93.9% (active) | -84.6% (active) | -97.6% (active) |
| Cc1ccc(NC(=O)c2ccc(-n3c(=O)[nH]c4ccccc4c3=O)cc2)cc1 | 88.2% | 61% | 99.9% | 82% | 86.3% | 36.5% | 13.8% | 113% | 36.7% | 109% | 102% | – | 84.8% | 54.3% | 84.4% | 91.9% | 38% | 122% | 101% | 64.6% |
| N#C/C(=C\c1ccc(N(c2ccccc2)c2ccccc2)cc1)C(N)=O | 55.9% | -82.6% (active) | 92.9% | 48.9% | 5.51% (active) | 75.5% | 74.5% | 36.3% | 53.9% | 19.7% | 84.8% | 35.4% | 110% | – | 102% | 23.5% | 97% | -55.9% (active) | 90.7% | 89.3% |
| Cc1cccc2cc(-c3cc(-c4ccccc4)nc(=O)[nH]3)c(Cl)nc12 | 88.7% | 75.7% | 89.9% | 109% | 80.7% | 77.1% | 87.7% | 96.4% | 91.6% | 119% | 91.7% | 44.3% | 96.6% | 88.3% | 96.3% | 76% | 78.1% | 99.7% | 98.6% | – |
| CN1CCN(c2ccc(Nc3nc(N4CCN(S(=O)(=O)c5ccc(Cl)cc5)CC4)c4sccc4n3)cc2)CC1 | 46.6% | -22.2% (active) | 74.5% | 71.4% | -70.6% (active) | 69.1% | -82.7% (active) | 22% | -62.9% (active) | -77.9% (active) | -60.8% (active) | – | -97.6% (active) | -95.7% (active) | 52.9% | -78% (active) | -100% (active) | -87.1% (active) | -60.6% (active) | -86.3% (active) |
